Reference: PubChem BioAssay (Tox21)
“And” between values parts separate entries of the source, which are not always exact repeats. Equal values may be shown once. Results filed as inconclusive are left out. The source holds several records for some structures; these can differ, active in one and inactive in another. The source made the active and inactive calls. The call rests on the fitted dose curve; in most records, active means well fitted curve in the direction sought with a large enough effect in the repeat runs; inconclusive means weak or mixed curves; inactive means no such curve, though single readings can be large; an effect the other way counts as inactive or inconclusive.

Tests used:
[1] = Caspase-3/7 induction in CHO-K1 cells by small molecules, qHTS cell viability counter screen (AID 1346979); further: nearly all actives have a fitted effect of over 35% in size; further: potency means the concentration at half of the fitted maximal effect; on activity change, negative = cytotoxicity: on the % scale 0 is the no-effect control and ±100 the full control effect
Summary of the method: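 Cells (CHO-K1, wild type) are plated at 1,500 per well and incubated 5hr. Test compounds in DMSO are then pinned in, followed by 16hr at 37C and 5% CO2. Viability is read by CellTiter-Fluor fluorescence after 1hr.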

[2] = Caspase-3/7 induction in CHO-K1 cells by small molecules, qHTS assay (AID 1346980); further: on the % scale 0 is the no-effect control and ±100 the full control effect; nearly all actives have a fitted effect of over 15% in size
Summary of the method: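 Luminescent Caspase-Glo 3/7 read (30min, room temperature) quantified apoptosis induction. Cells were wild-type CHO-K1, treated with compound for 17hr at 37 C and 5% CO2.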

[3] = molecular target: Nuclear receptor subfamily 1 group I member 2 (Homo sapiens) (UniProt O75469); assay: Human pregnane X receptor (PXR) small molecule agonists, qHTS assay (AID 1346982); further: nearly all actives have a fitted effect of over 35% in size; further: potency means the concentration at half of the fitted maximal effect; on activation: on the % scale 0 is the no-effect control and ±100 the full control effect
Summary of the method: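 Cells: HepG2 stably carrying PXR-Luc. Medium held 5% charcoal-stripped FBS. Compounds in DMSO added after 5 hr plating, incubated 24 hr, then luminescence quantified with ONE-Glo.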

[4] = molecular target: Cytochrome P450 2D6 (Homo sapiens) (UniProt P10635); assay: Cytochrome P450 Family 2 Subfamily D Member 6 (CYP2D6) small molecule antagonists: luciferase reporter qHTS assay (AID 1671196); further: nearly all actives have a fitted effect of over 50% in size; further: potency means the concentration at half of the fitted maximal effect; on activity change, negative = inhibition: series mostly up to about 120 µM; on the % scale 0 is the no-effect control and ±100 the full control effect
Summary of the method: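 Enzyme and proluciferin substrate were first combined with test chemical for 10 min at room temperature. Adding NADPH regeneration solution started a 1 h reaction, stopped with luciferin detection reagent and read by luminescence 20 min later.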

[5] = molecular target: Cytochrome P450 2C19 (Homo sapiens) (UniProt P33261); assay: Cytochrome P450 Family 2 Subfamily C Member 19 (CYP2C19) small molecule antagonists: luciferase reporter qHTS assay (AID 1671197); further: nearly all actives have a fitted effect of over 65% in size; further: potency means the concentration at half of the fitted maximal effect; on activity change, negative = inhibition: series mostly up to about 120 µM; on the % scale 0 is the no-effect control and ±100 the full control effect
Summary of the method: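 CYP2C19 P450-Glo, 1536-well qHTS. Cpd + enzyme/proluciferin substrate 10 min RT; + NADPH regen, 37C 1 h; stop with luciferin detection reagent, 20 min RT, luminescence (RLU). Pos ctrl ketoconazole.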

[6] = molecular target: Cytochrome P450 1A2 (Homo sapiens) (UniProt P05177); assay: Cytochrome P450 Family 1 Subfamily A Member 2 (CYP1A2) small molecule antagonists: luciferase reporter qHTS assay (AID 1671199); further: nearly all actives have a fitted effect of over 50% in size; further: potency means the concentration at half of the fitted maximal effect
Summary of the method: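 Compounds were incubated with CYP1A2 and a luminogenic proluciferin substrate for 10 min at room temperature before the reaction was started with NADPH regeneration solution. After 1 h, detection reagent was added and light output, proportional to CYP activity, was recorded.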

[7] = molecular target: Voltage-gated inwardly rectifying potassium channel KCNH2 (Homo sapiens) (UniProt Q12809); assay: Human Ether-a-go-go-Related Gene (hERG) channel small molecule antagonists: fluorescence cell-based qHTS assay (AID 1671200); further: nearly all actives have a fitted effect of over 50% in size; further: potency means the concentration at half of the fitted maximal effect
Summary of the method: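 Channel function was assessed by thallium flux. Cells seeded the previous day and kept at 37 C took up FluxOR II dye over 1 h in the dark at room temperature, then sat another 10 min before stimulation.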

[8] = molecular target: Cytochrome P450 3A4 (Homo sapiens) (UniProt P08684); assay: Cytochrome P450 Family 3 Subfamily A Member 4 (CYP3A4) small molecule antagonists: luciferase reporter qHTS assay (AID 1671201); further: nearly all actives have a fitted effect of over 50% in size; further: potency means the concentration at half of the fitted maximal effect
Summary of the method: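 Compounds in DMSO were pin-transferred onto CYP3A4 enzyme-substrate mix and held 10 min at room temperature. NADPH regenerating solution started the reaction for 1 h; luciferin detection reagent stopped it, and luminescence was read after 20 min.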

[9] = Caspase-3/7 induction in HepG2 cells by small molecules, qHTS cell viability counter screen (AID 1346981); further: series mostly up to about 92 µM; on the % scale 0 is the no-effect control and ±100 the full control effect; nearly all actives have a fitted effect of over 30% in size
Summary of the method: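 Cell viability is measured as a cytotoxicity counter screen alongside the Caspase-Glo 3/7 readout in identical wells. Wild-type HepG2 cells are treated with test compounds for 16 hr at 37 C before CellTiter-Fluor addition and a 1-hr incubation.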

[10] = molecular target: Cytochrome P450 2C9 (Homo sapiens) (UniProt P11712); assay: Cytochrome P450 Family 2 Subfamily C Member 9 (CYP2C9) small molecule antagonists: luciferase reporter qHTS assay (AID 1671198); further: nearly all actives have a fitted effect of over 50% in size; further: potency means the concentration at half of the fitted maximal effect
Summary of the method: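 Enzyme-substrate mix preincubated with compound 10 min at room temperature; reaction started with NADPH regeneration solution, 1 h 37C. Luminescent luciferin product read after 20 min detection reagent.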

[11] = molecular target: Nuclear receptor subfamily 1 group I member 2 (Rattus norvegicus) (UniProt Q9R1A7); assay: Rat pregnane X receptor (rPXR) activation by small molecules, qHTS assay (AID 1346983); conditions: rPXR luciferase reporter cells, One-Glo luminescence, 24 h; stronger effect = higher value; further: on the % scale 0 is the no-effect control and ±100 the full control effect; nearly all actives have a fitted effect of over 20% in size
Summary of the method: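 Luminescent readout (One-Glo luciferase, 30 min room temperature) followed 24 hr compound treatment at 37 C of rPXR cells plated 2,000 per well and preincubated 5hr; qHTS format with compounds delivered in DMSO.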

[12] = molecular target: Nuclear receptor subfamily 1 group I member 2 (Homo sapiens) (UniProt O75469); assay: CYP3A4 induction through human pregnane X receptor (PXR) by small molecules, qHTS assay (AID 1346984); further: potency means the concentration at half of the fitted maximal effect; nearly all actives have a fitted effect of over 40% in size
Summary of the method: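 Quantitative HTS in DPX-2 cells, i.e. HepG2 transfected with PXR response element and CYP3A4-promoter luciferase. Compounds in DMSO incubated 24hr at 37C; then P450-Glo CYP3A4 substrate, 3uM final, 3hr; One-Glo luminescence.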

Chain of Nuclear receptor subfamily 1 group I member 2 (Homo sapiens) (O75469 whole entry, looked up): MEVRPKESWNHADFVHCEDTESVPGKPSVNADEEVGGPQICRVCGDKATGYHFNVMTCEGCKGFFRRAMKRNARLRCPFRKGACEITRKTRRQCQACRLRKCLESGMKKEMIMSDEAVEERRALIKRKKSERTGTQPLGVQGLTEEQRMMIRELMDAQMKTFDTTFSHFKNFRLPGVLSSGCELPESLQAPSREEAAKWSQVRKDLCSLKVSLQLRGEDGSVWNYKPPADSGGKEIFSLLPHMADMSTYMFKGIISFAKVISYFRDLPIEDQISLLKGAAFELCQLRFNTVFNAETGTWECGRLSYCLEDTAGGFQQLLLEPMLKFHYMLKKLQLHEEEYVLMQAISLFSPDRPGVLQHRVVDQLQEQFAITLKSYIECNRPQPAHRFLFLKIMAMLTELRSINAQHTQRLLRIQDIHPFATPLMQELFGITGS
Chain of Cytochrome P450 1A2 (Homo sapiens) (P05177 whole entry, looked up): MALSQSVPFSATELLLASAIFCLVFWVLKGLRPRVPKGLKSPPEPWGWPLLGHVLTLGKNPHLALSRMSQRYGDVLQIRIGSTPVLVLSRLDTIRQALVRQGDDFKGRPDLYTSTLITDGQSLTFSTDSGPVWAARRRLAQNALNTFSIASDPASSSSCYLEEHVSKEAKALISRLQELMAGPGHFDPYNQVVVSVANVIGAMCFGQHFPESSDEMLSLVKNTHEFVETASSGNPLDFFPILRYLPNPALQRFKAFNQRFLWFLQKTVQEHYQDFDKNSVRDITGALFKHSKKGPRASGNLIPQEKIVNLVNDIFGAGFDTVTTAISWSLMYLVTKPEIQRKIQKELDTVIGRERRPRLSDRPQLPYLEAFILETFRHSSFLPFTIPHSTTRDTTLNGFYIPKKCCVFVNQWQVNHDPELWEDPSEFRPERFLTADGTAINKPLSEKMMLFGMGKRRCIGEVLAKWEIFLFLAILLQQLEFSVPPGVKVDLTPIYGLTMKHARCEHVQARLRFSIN
Chain of Cytochrome P450 3A4 (Homo sapiens) (P08684 whole entry, looked up): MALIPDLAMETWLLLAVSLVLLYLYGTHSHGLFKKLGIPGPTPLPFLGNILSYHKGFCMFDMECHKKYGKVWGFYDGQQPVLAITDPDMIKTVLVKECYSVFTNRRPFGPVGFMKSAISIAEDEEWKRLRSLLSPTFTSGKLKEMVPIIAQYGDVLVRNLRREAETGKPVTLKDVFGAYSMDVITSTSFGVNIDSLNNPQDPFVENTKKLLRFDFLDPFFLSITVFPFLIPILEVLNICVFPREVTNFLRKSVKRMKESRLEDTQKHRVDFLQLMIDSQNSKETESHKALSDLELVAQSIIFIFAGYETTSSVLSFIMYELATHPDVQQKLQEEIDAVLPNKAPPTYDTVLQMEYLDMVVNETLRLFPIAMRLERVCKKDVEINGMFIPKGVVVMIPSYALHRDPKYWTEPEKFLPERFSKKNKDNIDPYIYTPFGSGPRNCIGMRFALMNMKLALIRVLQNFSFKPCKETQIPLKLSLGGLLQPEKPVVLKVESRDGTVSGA
Chain of Cytochrome P450 2D6 (Homo sapiens) (P10635 whole entry, looked up): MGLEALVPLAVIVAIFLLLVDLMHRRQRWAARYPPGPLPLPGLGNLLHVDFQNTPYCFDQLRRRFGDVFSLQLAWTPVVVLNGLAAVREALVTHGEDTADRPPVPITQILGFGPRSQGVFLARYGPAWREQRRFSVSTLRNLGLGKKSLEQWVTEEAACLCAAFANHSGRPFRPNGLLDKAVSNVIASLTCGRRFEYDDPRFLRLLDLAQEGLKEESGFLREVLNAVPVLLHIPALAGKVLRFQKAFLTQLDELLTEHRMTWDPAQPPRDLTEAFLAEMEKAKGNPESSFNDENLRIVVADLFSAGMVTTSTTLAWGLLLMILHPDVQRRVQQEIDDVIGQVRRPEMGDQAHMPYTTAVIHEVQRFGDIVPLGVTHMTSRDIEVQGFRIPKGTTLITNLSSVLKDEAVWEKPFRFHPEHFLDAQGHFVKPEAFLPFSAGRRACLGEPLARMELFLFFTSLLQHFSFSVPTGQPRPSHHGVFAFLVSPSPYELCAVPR
Chain of Voltage-gated inwardly rectifying potassium channel KCNH2 (Homo sapiens) (Q12809 whole entry, looked up): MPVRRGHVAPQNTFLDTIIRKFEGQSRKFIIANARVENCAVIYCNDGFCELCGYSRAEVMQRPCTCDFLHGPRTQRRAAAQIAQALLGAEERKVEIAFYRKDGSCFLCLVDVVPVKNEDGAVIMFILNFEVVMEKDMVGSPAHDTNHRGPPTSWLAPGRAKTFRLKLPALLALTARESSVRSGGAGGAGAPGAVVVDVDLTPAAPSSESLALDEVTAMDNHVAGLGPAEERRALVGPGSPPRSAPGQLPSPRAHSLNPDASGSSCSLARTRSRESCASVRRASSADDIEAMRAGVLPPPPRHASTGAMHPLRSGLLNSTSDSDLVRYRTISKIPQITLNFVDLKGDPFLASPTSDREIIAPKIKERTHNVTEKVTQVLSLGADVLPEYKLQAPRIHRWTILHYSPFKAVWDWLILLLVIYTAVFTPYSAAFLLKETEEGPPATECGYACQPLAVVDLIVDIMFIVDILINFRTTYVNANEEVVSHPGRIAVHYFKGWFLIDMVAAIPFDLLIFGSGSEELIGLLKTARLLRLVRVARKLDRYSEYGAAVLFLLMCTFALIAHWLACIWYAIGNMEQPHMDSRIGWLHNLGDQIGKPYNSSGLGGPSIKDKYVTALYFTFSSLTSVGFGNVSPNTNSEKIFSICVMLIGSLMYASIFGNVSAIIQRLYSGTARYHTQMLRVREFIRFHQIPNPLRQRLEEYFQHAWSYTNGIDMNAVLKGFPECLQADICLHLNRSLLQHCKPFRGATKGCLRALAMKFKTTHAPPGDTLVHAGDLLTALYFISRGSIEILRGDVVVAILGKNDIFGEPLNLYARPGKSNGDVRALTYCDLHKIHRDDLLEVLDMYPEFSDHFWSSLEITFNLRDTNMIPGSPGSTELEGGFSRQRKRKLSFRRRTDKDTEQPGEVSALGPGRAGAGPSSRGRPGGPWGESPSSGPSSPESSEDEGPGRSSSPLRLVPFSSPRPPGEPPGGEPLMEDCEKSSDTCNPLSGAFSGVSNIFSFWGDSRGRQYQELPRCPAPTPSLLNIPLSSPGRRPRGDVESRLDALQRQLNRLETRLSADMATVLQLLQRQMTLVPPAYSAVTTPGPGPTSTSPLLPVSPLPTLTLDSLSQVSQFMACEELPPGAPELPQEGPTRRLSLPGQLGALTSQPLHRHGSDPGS
Chain of Nuclear receptor subfamily 1 group I member 2 (Rattus norvegicus) (Q9R1A7 whole entry, looked up): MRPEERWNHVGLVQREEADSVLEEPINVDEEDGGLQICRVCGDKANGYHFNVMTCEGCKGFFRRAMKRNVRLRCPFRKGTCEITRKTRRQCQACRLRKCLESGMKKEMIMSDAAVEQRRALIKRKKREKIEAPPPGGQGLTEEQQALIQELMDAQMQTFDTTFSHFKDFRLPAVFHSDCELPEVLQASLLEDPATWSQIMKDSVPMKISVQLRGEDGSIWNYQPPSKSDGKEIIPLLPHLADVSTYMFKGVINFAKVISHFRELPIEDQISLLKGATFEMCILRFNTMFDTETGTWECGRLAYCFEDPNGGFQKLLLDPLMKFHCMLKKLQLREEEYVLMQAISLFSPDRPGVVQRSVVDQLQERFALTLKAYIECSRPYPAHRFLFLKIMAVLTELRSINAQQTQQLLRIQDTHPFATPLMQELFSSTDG
Chain of Cytochrome P450 2C9 (Homo sapiens) (P11712 whole entry, looked up): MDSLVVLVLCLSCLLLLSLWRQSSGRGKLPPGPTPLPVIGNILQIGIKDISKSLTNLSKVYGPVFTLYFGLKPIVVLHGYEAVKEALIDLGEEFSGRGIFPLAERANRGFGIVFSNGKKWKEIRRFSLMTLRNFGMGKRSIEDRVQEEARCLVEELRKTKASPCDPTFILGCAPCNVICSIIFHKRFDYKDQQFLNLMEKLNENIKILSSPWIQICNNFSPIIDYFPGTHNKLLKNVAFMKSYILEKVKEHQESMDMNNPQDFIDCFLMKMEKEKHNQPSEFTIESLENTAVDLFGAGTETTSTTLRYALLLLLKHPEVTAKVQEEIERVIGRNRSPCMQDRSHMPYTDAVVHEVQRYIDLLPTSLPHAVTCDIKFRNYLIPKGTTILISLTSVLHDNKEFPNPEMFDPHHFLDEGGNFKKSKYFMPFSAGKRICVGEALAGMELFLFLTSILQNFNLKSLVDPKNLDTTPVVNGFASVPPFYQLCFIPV
Chain of Cytochrome P450 2C19 (Homo sapiens) (P33261 whole entry, looked up): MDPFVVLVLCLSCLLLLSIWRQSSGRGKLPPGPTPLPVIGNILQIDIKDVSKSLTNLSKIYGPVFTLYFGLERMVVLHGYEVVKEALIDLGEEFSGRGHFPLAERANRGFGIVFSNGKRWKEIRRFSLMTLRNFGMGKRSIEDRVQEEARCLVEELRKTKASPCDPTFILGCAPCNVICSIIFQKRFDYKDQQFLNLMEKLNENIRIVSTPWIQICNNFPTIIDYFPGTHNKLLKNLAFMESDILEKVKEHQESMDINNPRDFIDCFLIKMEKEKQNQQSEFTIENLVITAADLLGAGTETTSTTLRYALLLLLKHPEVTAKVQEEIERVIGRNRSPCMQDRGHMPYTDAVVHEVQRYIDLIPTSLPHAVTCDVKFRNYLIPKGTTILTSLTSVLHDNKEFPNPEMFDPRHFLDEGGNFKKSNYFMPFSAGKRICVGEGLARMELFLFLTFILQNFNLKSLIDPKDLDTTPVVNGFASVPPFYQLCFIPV

In the case of NC(Cc1ccc(Cl)cc1)C(=O)O (configuration not stated), the activity change, negative = cytotoxicity [1] was 10.4% [at 0.349 µM] (inactive), the caspase-3/7 activation [2] was 1.39% [at 0.349 µM] (inactive) and the activation [3] was -5.94% [at 0.349 µM] (inactive). For the same compound, the activity change, negative = inhibition [4] was -0.77% [at 0.435 µM] (inactive), the activity change, negative = inhibition [5] was 18.5% [at 0.435 µM] (inactive) and the activity change, negative = inhibition [6] was 10.8% [at 0.435 µM] (inactive). For the same compound, the activity change, negative = inhibition [7] was 10.3% [at 0.29 µM] (inactive) and the activity change, negative = inhibition [8] was 0.0907% [at 0.435 µM] (inactive).
For CC(=O)CC(=O)Nc1ccc2[nH]c(=O)[nH]c2c1, the Potency [1] was “inactive”, the Potency [2] was “inactive” and the Potency [3] was “inactive”. For the same compound, the Potency [4] was “inactive”, the Potency [5] was “inactive” and the Potency [6] was 39.9 µM (active). The Potency [7] was “inactive” and the Potency [8] was “inactive”.
With CC(C)(C)NCC(O)COc1ccccc1OCC1CCCO1 (configuration not stated) the Potency [1] was “inactive”, the Potency [2] was “inactive” and the Potency [3] was “inactive”. For the same compound, the Potency [4] was 2.75 µM (active), the Potency [5] was “inactive” and the Potency [6] was “inactive”. The Potency [7] was “inactive” and the Potency [8] was “inactive”.
In the case of Cc1ccc(S(=O)(=O)Oc2ccc(N=Nc3ccc(-c4ccc(N=Nc5c(O)ccc6cc(S(=O)(=O)O)cc(S(=O)(=O)O)c56)c(C)c4)cc3C)cc2)cc1, the Potency [1] was 15.4 µM (active) and 10 µM (active), the Potency [2] was “inactive” and the Potency [3] was 6.89 µM (active) and inactive. For the same compound, the Potency [4] was 40.1 µM (active) and 26 µM (active), the Potency [5] was 28.4 µM (active) and 51.9 µM (active) and the Potency [6] was 56.6 µM (active) and 23.2 µM (active). The Potency [7] was “inactive”.
For CC1=CC(=O)c2ccccc2C1=O, the Potency [1] was 24.3 µM (active) and 21.1 µM (active), the Potency [2] was “inactive” and the Potency [4] was 31.7 µM (active). The Potency [5] was 14.2 µM (active) and 15.5 µM (active), the Potency [6] was 1.78 µM (active) and 2.75 µM (active) and the Potency [7] was 3.89 µM (active) and 7.56 µM (active).
With CCCCC/C=C/CC1CC(=O)OC1=O (configuration not stated) the Potency [2] was “inactive”, the Potency [9] was “inactive” and the Potency [3] was “inactive”. For the same compound, the Potency [4] was “inactive”, the Potency [10] was “inactive” and the Potency [6] was 28.3 µM (active). For the same compound, the Potency [7] was “inactive” and the Potency [8] was “inactive”.
In the case of Oc1c(Cl)cc(Cl)c(Cl)c1Cc1c(O)c(Cl)cc(Cl)c1Cl, the Potency [1] was 6.09 µM (active) and 15.4 µM (active) and 8.41 µM (active), the Potency [2] was “inactive” and the max activation [11] was -22.6% (inactive). The Potency [4] was “inactive”, the Potency [5] was 70.8 µM (active) and 79.6 µM (active) and inactive and the Potency [10] was 2 µM (active) and 3.56 µM (active) and 1.74 µM (active). For the same compound, the Potency [6] was “inactive”, the Potency [7] was “inactive” and the Potency [8] was “inactive”.
With Nc1cc(Cl)c(-c2cc(Cl)c(N)cc2Cl)cc1Cl the Potency [1] was 30.6 µM (active) and 54.5 µM (active), the Potency [2] was “inactive” and the Potency [3] was 24.3 µM (active) and 19.3 µM (active). For the same compound, the Potency [5] was 10 µM (active) and 7.1 µM (active), the Potency [6] was 11.2 µM (active) and 12.6 µM (active) and the Potency [7] was “inactive”. For the same compound, the Potency [8] was 2 µM (active) and 3.56 µM (active).
For Cc1cc(C2(c3cc(C)c(O)cc3C)OS(=O)(=O)c3ccccc32)c(C)cc1O, the Potency [1] was 30.6 µM (active) and 13.7 µM (active), the Potency [2] was “inactive” and the Potency [3] was 61.1 µM (active) and inactive. The Potency [4] was 39.9 µM (active), the Potency [5] was 7.97 µM (active) and 17.8 µM (active) and the Potency [6] was 31.7 µM (active). The Potency [7] was “inactive” and the Potency [8] was 2 µM (active) and 2.52 µM (active).
For CCN(CC)C(=S)SSC(=S)N(CC)CC, the Potency [1] was 137 nM (active) and 62.6 nM (active) and 376 nM (active), the Potency [2] was “inactive” and the Potency [3] was 15.7 µM (active) and 10.6 µM (active). The Potency [4] was 32.5 µM (active), the Potency [10] was 6.33 µM (active) and 4.21 µM (active) and 4.36 µM (active) and the Potency [6] was 31.7 µM (active) and 21.3 µM (active) and 6.45 µM (active). The Potency [7] was 41 µM (active) and inactive.
For CO[Si](OC)(OC)c1ccccc1, the Potency [1] was “inactive”, the Potency [2] was “inactive” and the Potency [3] was “inactive”. For the same compound, the Potency [4] was “inactive”, the Potency [5] was “inactive” and the Potency [7] was “inactive”.
In the case of CC(C)(C)NC(=O)[C@@H]1CN(Cc2cccnc2)CCN1C[C@@H](O)C[C@@H](Cc1ccccc1)C(=O)N[C@H]1c2ccccc2C[C@H]1O, the Potency [1] was “inactive”, the Potency [2] was “inactive” and the max activation [11] was 4.92% (inactive). For the same compound, the Potency [7] was “inactive”.
In the case of CCCCC(CC)COC(=O)CC(C(=O)OCC(CC)CCCC)S(=O)(=O)O (configuration not stated), the Potency [1] was 52.4 µM (active), the Potency [2] was “inactive” and the Potency [3] was 5.88 µM (active) and 3.06 µM (active). For the same compound, the Potency [4] was “inactive and 17.8 µM (active)”, the Potency [6] was 63.3 µM (active) and the Potency [7] was “inactive”.
With O=C1OC2(c3ccc(O)cc3Oc3cc(O)ccc32)c2ccccc21 the Potency [2] was “inactive”, the Potency [3] was 21.7 µM (active) and inactive and the max activation [11] was 0.287% (inactive). The Potency [12] was 14.1 µM (active), the Potency [4] was “inactive” and the Potency [5] was 20 µM (active) and 4.9 µM (active). For the same compound, the Potency [10] was 11.2 µM (active), the Potency [6] was “inactive” and the Potency [7] was 15.5 µM (active) and inactive. The Potency [8] was “inactive”.
